The nature of assay [1]: stimulators of nuclear beta-catenin in C2C12, primary screen, imaging, WNT3A-conditioned medium, mouse C2C12, NPC library (AID 1117326; in the data active means nuclear beta-catenin stimulation mostly above about 4.2%, no sharp cut-off; inactive means mostly below about 10%). The note with it: stronger effect = higher value.
Assay [2] in a line: stimulators of insulin release from INS-1E, primary screen, cell-based, 5 mM glucose, NPC library (AID 1117329;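 active means compound raises insulin release from rat beta cells at 5 mM glucose, no numeric limit stated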). The conditions noted are these: rat INS-1E insulin secretion, at 10 µM, stronger effect = higher value.
A short description of assay [3]: growth inhibition of GSK3B-pretreated HCT116 cells – cell-based, CellTiter-Glo, 0.2 to 20 µM (AID 1117336;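 active means compounds lowering colon cancer cell viability after pretreatment blocking the GSK3B kinase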). The conditions noted are these: HCT116 viability after GSK3B inhibitor, at 20 µM, stronger effect = higher value.
Assay [4] can be described thus: inhibition of endothelial tube formation, primary screen, imaging, VEGF stimulated, CD31 staining, tube area, NPC library (AID 1117340;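 active means compound that reduces growth-factor-driven endothelial tube area in a mixed cell culture, no cutoff stated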). The note with it: VEGF-stimulated ADSC/ECFC co-culture, at 10 µM, stronger effect = higher value.
A short description of assay [5]: glucagon-like peptide 1 release enhancers, primary assay, NCI-H716 cell line, NPC library (AID 1117341;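 active means compound raises GLP1 secretion from the human gut endocrine cells, with no numeric limit stated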). The conditions noted are these: NCI-H716 cells, at 10 µM, stronger effect = higher value.
Assay [6] can be described thus: HCT116 colon cancer cell growth inhibition, primary screen, CellTiter-Glo luminescence, NPC library (AID 1117342;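 active means compounds that lower survival of HCT116 colon cancer cells in the luminescence readout, no numeric limit stated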). The conditions noted are these: at 20 µM (top of the series).
A short description of assay [7]: CellTiter-Glo luminescent readout of SW480 viability loss, NPC library primary (AID 1117343;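 active means compounds that lower viability of the colon cancer cells in the luminescence readout, with no numeric limit stated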). The note with it: CellTiter-Glo luminescence; at 20 µM (top of the series).
Assay [8] is described as follows: decreased DLD-1 cellular survival, CellTiter-Glo luminescent readout, NPC compound collection, primary HTS (AID 1117346;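 active means compounds that lower survival of DLD-1 colon cancer cells in the luminescence readout, no cutoff given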). The note with it: DLD-1 viability, CellTiter-Glo luminescence; at 20 µM (top of the series).
The target in assay [9] is 6-phosphogluconate dehydrogenase, decarboxylating (Homo sapiens) (UniProt P52209). Briefly: 6PGD enzyme inhibitors, primary screen, biochemical, human, recombinant enzyme, NADPH absorbance (AID 1159550;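 active means at least 20% inhibition of 6-phosphogluconate dehydrogenase activity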). The conditions noted are these: recombinant 6PGD, NADPH absorbance 341 nm; at 10 µM; stronger effect = higher value.
Sequence of 6-phosphogluconate dehydrogenase, decarboxylating (Homo sapiens) (P52209 whole entry, looked up): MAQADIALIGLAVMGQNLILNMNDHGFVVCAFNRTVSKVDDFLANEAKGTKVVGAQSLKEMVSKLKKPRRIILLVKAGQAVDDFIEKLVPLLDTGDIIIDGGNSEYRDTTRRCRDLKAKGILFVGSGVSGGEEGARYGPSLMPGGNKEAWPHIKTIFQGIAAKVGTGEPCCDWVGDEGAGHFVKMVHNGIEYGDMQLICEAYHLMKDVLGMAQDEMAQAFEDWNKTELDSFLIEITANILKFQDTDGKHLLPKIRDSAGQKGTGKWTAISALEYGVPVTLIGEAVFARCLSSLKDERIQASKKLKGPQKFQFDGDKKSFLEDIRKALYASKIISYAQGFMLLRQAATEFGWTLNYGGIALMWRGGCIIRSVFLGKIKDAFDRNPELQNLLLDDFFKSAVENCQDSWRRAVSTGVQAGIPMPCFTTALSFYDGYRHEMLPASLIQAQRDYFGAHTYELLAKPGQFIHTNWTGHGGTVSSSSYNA
Assay [10] in a line: differential killing of epithelial or mesenchymal cells, primary screen, imaging, PC-3E GFP, TEM4-18 mCherry, co-culture (AID 1345086;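 active means compounds killing one labelled cell type while sparing the other, by normalised counts and ratio limits, not self-fluorescent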;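 on all read-outs here: cells exposed to compound for 72 h before imaging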;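 on red/green cell ratio (normalised): normalised mesenchymal count divided by normalised epithelial count so high means epithelial killing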). The conditions noted are these: imaging cell counts, at 1 µM; for red/green cell ratio (normalised): actives lie on both sides, counts scaled to control wells, 1 = unselective.
Assay [11] in a line: survival rescue of mitochondrial mutant cells in low glucose, primary screen, MELAS cybrids, Rieske KO mouse fibroblasts, CellTiter-Glo (AID 1508586;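 active means mean z-score across replicates of 1.96 or higher in either the MELAS or the Rieske mutant cell line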;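 further: z relative to plate mean and SD of compound and empty wells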).
The target in assay [12] is NAD(+) hydrolase SARM1 (Homo sapiens) (UniProt Q6SZW1). Briefly: SARM1 TIR NADase inhibitors, cell lysate, NAD-Glo luminescence (AID 1508614;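 active means compound whose remaining NAD level is above about 45 nM, limit read from the data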). The conditions noted are these: SAM-TIR HEK293T lysate NADase, at 1 µM, stronger effect = higher value.
Sequence of NAD(+) hydrolase SARM1 (Homo sapiens) (Q6SZW1 whole entry, looked up, the tested form may be a part): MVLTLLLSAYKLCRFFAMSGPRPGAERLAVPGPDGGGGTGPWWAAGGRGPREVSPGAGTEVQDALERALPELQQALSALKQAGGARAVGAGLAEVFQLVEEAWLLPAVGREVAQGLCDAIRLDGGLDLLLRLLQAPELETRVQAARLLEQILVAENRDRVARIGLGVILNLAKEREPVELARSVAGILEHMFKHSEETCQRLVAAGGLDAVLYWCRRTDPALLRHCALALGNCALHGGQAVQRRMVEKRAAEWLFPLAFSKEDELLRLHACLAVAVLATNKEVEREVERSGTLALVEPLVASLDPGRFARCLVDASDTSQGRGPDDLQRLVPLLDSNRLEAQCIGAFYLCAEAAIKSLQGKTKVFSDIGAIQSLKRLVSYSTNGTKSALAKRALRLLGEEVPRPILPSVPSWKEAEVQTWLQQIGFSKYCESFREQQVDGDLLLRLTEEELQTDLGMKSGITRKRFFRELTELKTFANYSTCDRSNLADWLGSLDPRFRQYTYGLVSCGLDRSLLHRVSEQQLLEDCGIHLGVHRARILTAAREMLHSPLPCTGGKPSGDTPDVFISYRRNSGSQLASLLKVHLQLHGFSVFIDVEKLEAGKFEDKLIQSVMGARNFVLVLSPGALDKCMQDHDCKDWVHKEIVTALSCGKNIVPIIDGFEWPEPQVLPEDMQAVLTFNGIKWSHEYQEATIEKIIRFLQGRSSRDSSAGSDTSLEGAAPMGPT
Assay [13] has as its target Mitogen-activated protein kinase 7 (Homo sapiens) (UniProt Q13164). Briefly: ERK5 transactivation activators in reporter cells, primary screen, cell-based, HTS (AID 1508626;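 active means luciferase signal above three times the same-plate solvent-only control wells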;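 further: luciferase driven by Gal4-ERK5 fusion binding five Gal4 sites before minimal TATA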). The note with it: HeLa Gal4-ERK5 transactivation, 18 h, at 5 µM, stronger effect = higher value.
A further assay deals with F380Y. Briefly: modulators of BK channel variants, profiling panel, selectivity assay, cell-based, U2OS BacMam, thallium flux, beta subunits (AID 1259406).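 Further: initial slope of Thallos dye fluorescence rise after thallium is added; log ratio against the mean of 0.3% DMSO vehicle wells on the same plate.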 The conditions noted are these: at 30 µM.
The subject of another assay is F380Y/beta2Delta. The assay is described as above. The note with it: at 30 µM.
Assay [14] concerns the target Calcium-activated potassium channel subunit alpha-1 (Homo sapiens) + Leucine-rich repeat-containing protein 26 (Homo sapiens) (UniProt Q12791+Q2I0M4). The description is as above. The note with it: F380Y/Slo1WT/gamma1, at 30 µM.
The test system of the next assay is R275C. Described as above. The note with it: at 30 µM.
In a further assay the test system is R275C/beta1. The assay is described as above. The note with it: at 30 µM.
The next assay has as its system R275C/beta2Delta. Described as above. The conditions noted are these: at 30 µM.
Setting [15] is: measured here: epithelial PC-3E GFP cell survival.
[16] abbreviates: measured here: mesenchymal TEM4-18 mCherry cell survival.
[17] abbreviates: MELAS cybrid survival, CellTiter-Glo 48 h, stronger effect = higher value.
[18] abbreviates: Rieske KO mouse fibroblast survival, CellTiter-Glo 72 h.

“And” between values parts separate entries of the source, which are not always exact repeats. Equal values may be shown once. The source made the active and inactive calls.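 How the source made its calls, unless noted: active means thallium flux through the channel raised or lowered by more than 3 SD from vehicle-only wells, actives on both sides; inactive means the rest.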

Sequence of Mitogen-activated protein kinase 7 (Homo sapiens) (Q13164 whole entry, looked up, the tested form may be a part): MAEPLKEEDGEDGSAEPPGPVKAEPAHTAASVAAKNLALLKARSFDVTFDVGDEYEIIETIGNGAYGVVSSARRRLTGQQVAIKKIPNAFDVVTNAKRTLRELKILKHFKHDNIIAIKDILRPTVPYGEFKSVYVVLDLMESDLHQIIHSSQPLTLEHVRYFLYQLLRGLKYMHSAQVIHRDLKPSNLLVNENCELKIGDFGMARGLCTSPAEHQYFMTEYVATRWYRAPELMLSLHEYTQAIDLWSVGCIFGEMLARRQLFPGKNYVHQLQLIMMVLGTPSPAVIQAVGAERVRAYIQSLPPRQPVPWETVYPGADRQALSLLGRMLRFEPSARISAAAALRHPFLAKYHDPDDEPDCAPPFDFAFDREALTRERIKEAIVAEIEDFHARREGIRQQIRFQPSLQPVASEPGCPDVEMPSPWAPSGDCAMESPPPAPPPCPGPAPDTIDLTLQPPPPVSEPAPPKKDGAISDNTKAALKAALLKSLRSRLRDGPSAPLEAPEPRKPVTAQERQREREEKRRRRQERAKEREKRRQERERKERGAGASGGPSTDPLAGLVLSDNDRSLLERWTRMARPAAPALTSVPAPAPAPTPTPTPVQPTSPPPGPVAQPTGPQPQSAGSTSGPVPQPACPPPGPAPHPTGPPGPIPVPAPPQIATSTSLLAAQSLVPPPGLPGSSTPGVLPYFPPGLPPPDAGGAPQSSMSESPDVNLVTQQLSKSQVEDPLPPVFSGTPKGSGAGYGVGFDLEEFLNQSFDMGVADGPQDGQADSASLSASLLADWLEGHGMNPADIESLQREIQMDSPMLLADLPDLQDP
Sequence of Calcium-activated potassium channel subunit alpha-1 (Homo sapiens) + Leucine-rich repeat-containing protein 26 (Homo sapiens) (Q2I0M4 whole entry, looked up, one chain of several): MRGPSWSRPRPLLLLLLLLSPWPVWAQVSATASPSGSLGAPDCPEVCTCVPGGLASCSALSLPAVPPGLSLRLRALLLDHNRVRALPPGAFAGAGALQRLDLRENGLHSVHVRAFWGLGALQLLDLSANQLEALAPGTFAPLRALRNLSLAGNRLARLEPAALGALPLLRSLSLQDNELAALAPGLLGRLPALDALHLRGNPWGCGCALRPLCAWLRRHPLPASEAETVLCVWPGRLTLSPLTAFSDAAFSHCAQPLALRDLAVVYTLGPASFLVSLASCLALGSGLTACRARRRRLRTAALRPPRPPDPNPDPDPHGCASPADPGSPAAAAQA

`CN[C@@H]1[C@H](O)[C@H](NC)[C@H]2O[C@@]3(O)C(=O)C[C@@H](C)O[C@H]3O[C@@H]2[C@H]1O`: the nuclear beta-catenin stimulation in [1] (at 10 µM) was 0.2% (inactive); in assay [1] (stimulation, at 2 µM), 3.5%. The insulin secretion stimulation in [2] was -0.2% (inactive). Besides, in assay [3], the viability decrease is 12.5% (inactive). Besides, the tube area decrease in assay [4] is -8.4% (inactive). Besides, the GLP1 secretion stimulation in assay [5] is 23.7% (active). Moreover, the inhibition of viability in assay [6] is 6.2% (inactive). Besides, the values for the viability decrease (inhibition) in [7] and in [8] were 12.1% (inactive) and 3.7% (inactive), respectively. Also, the inhibition in assay [9] was -6.86% (inactive). Besides, the red/green cell ratio (normalised) in assay [10] was 1.39 (inactive). In addition, the normalised cell number in assay [10] (setting [15]) was 0.94; in assay [10] (setting [16]) it was 1.31. In addition, the z-score in assay [11] (setting [17]) was 0.0203 (inactive) and 0.894 (inactive); in [11] (setting [18]), 0.169 and 0.769. The remaining NAD in assay [12] is 10 nM (inactive). For the same molecule, the luciferase signal in [13] is 44 AU (inactive). For the same molecule, the log fold change Tl+ flux with F380Y was -0.0285 (inactive); with F380Y/beta2Delta, -0.0192 (inactive); in assay [14], 0.021 (inactive); with R275C it was 0.108 (active); in the assay on R275C/beta1, 0.0857 (inactive); with R275C/beta2Delta, -0.00159 (inactive).

Consider `CC(C)(C)NC[C@H](O)COc1nsnc1N1CCOCC1`, for which the nuclear beta-catenin stimulation in assay [1] (at 10 µM) is 2.1% (inactive); in assay [1] (stimulation, at 2 µM), 0.4%. The insulin secretion stimulation in assay [2] is 3.2% (inactive). Moreover, in [3], the viability decrease is 6.4% (inactive). Also, in [4], the tube area decrease is -8.3% (inactive). For the same molecule, the GLP1 secretion stimulation in assay [5] was 1.7% (inactive). In addition, the inhibition of viability in assay [6] was -6.3% (inactive). For the same molecule, the viability decrease (inhibition) in [7] was -4.9% (inactive); in [8] it was -2.7% (inactive). The inhibition in assay [9] was -2.5% (inactive). In addition, the z-score in assay [11] (setting [17]) was 0.744 (inactive) and 0.988 (inactive); in assay [11] (setting [18]), 0.265 and 0.0861. Also, in [12], the remaining NAD is 10 nM (inactive). Also, the luciferase signal in assay [13] is 32 AU (inactive). The log fold change Tl+ flux was 0.0205 (inactive) in the assay with F380Y; 0.019 (inactive) with F380Y/beta2Delta; 0.00124 (inactive) in assay [14]; -0.000858 (inactive) in the assay with R275C; -0.0605 (inactive) with R275C/beta1; -0.0488 (inactive) with R275C/beta2Delta.

As for `COc1ccccc1N1CCN(CCCNc2cc(=O)n(C)c(=O)n2C)CC1`, the nuclear beta-catenin stimulation in assay [1] (at 10 µM) is 4.3% (inactive); in assay [1] (stimulation, at 2 µM) it was 0.2%. The insulin secretion stimulation in [2] was 1.1% (inactive). Besides, the viability decrease in assay [3] was 1.1% (inactive). Moreover, the tube area decrease in assay [4] is 1% (inactive). Also, the GLP1 secretion stimulation in [5] was -0.1% (inactive). Also, the inhibition of viability in assay [6] was 10.8% (inactive). In addition, the viability decrease (inhibition) was -11.2% (inactive) in [7] and -9.9% (inactive) in assay [8]. In addition, in assay [9], the inhibition is -3.41% (inactive). The red/green cell ratio (normalised) in assay [10] is 1.12 (inactive). The normalised cell number in [10] (setting [15]) was found to be 0.91; in [10] (setting [16]) it was 1.01. The z-score in [11] (setting [17]) was -0.289 (inactive) and 0.285 (inactive); in [11] (setting [18]), 0.041 and 0.0737. Further, the remaining NAD in [12] was 10 nM (inactive). For the same molecule, the luciferase signal in [13] was 40 AU (inactive). The log fold change Tl+ flux was -0.0416 (inactive) with F380Y; -0.00368 (inactive) in the assay on F380Y/beta2Delta; -0.00786 (inactive) in assay [14]; -0.0421 (inactive) in the assay with R275C; 0.0413 (inactive) in the assay with R275C/beta1; 0.0288 (inactive) with R275C/beta2Delta.
